Source: PubChem BioAssay
Shown is part of a subset that was picked to be rich in hits.
Methyltransferases – Primary Screen for Target Class Profiling of Small Molecule Inhibitors of Methyltransferases. purified enzyme, MTase-Glo SAH luminescence; hits give low values. calls only at 40 µM. 25,000 tested, 3.9% active. AID 1745853, 2022; call rule not given here
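Each enzyme was reacted with SAM and its substrate, with compounds tested once at 40 uM; SAH formed was read by MTase-Glo luminescence.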
Calls only; n = inactive; + = active, no number; ! = not active in a repeat.

SMILES | Methyltransferases
Cc1csc(CN(C)C(=O)CC(c2ccccc2)c2ccc3c(c2)OCO3)n1 (stereo not drawn) | n
CCN1C(=O)c2ccccc2C1Nc1ccc(OCCN2CCCCC2)cc1 (stereo not drawn) | +
Cc1cc(N(C)C)ccc1-c1nc2ccc(-c3nc4ccc(N5CCN(C)CC5)cc4[nH]3)cc2[nH]1 | +
Nc1[nH]nc2nnc(-c3c(-c4ccccc4)nn4ccccc34)cc12 | +
COc1ccccc1CN1C(=O)c2ccc(-c3ccccc3)n2CC1(C)C(=O)NC1CCCCC1 (stereo not drawn) | n
CCS(=O)(=O)N1CCN(c2ccc(Nc3ncc(C(N)=O)c(NC4CC4)n3)cc2)CC1 | +
COc1ccc(CC(=O)N2CCCC2C(=O)N2CCC(c3nc4ccncc4[nH]3)C2)cc1 (stereo not drawn) | n
CCC(C)(O)C(O)C(=O)OCc1ccc(O[C@@H]2O[C@H](CO)[C@@H](O)[C@H](O)[C@H]2O)c(OC)c1 (stereo partly drawn) | n
C=C(C)C(=O)O[C@H]1/C(C=O)=C\CC/C(CO)=C/[C@H]2OC(=O)C(=C)[C@@H]2[C@@H]1OC | n
COc1ccc(C2=NOC3(CCCN([S+](=O)([O-])c4cccc(C(F)(F)F)c4)C3)C2)cc1 (stereo not drawn) | n
O=c1ccc2ccc(O)c(O)c2o1 | n
C[C@@]1(C2CCCC2)Cc2cc(OCC(=O)O)c(Cl)c(Cl)c2C1=O | +
CC(C)[C@@](C)(O)[C@@H]1CN(c2nc(-c3[nH]nc4ncccc34)c(F)cc2Cl)CCN1 | +
COc1ccc(N2CCN(C(=O)c3ccc4c(=O)nc5c(-c6ccccc6F)n[nH]n5c4c3)CC2)cc1 | n
O=C(Cn1ccc2cc(S(=O)(=O)N3CCCCC3)ccc21)NCc1cccc(Br)c1 | n
CCCN1C(=O)c2cc(C(=O)NCCN3CCOCC3)nn2CC1(C)C(=O)NC1CCCC1 (stereo not drawn) | n
NC(N)=NC(N)=Nc1ccccc1 | n
CC(C)CCOc1ccc2c(-c3ccccc3)cc(=O)oc2c1 | n
Cc1cc2c(N3CCCC3)nc(N3CCCC3)nc2n1C | +
O=C1NC(=O)C(c2cnc3ccccn23)=C1c1cn2c3c(cc(F)cc13)CN(C(=O)N1CCCCC1)CC2 | +
Cn1c(N2CCCCS2(=O)=O)nc(C(=O)NCc2ccc(F)cc2)c(O)c1=O | n
O=C(O)CCC(=O)N1CC[C@@H]2[C@H]1C(=O)N(c1ccc(F)c(Cl)c1)C(=O)N2Cc1ccccc1 | n
O=c1[nH]c2ccc(S(=O)(=O)Nc3ccc(N4CCOCC4)cc3)cc2[nH]1 | n
COc1ccc(CC(=O)N[C@H]2[C@H](O)[C@H](O)C[C@@H]2c2cccnc2)cc1 | n
CC(=O)Nc1ccn(C2COC(COC(=O)c3ccccc3)O2)c(=O)n1 (stereo not drawn) | n
SMILES | Methyltransferases
CC1(C)CCC2(C(=O)O)CCC3(C)C(=CCC4C5(C)CCC(O)C(C)(CO)C5C(O)CC43C)C2C1 (stereo not drawn) | n
CCOc1ccc(NC(=O)N2Cc3c(sc4c3CCCC4)-n3cccc3C2c2cccc(F)c2)cc1 (stereo not drawn) | n
O=C(OC[C@H]1O[C@H](O[C@H]2CO[C@H](CO)[C@@H](O)[C@@H]2O)[C@H](O)[C@@H](O)[C@H]1O)c1ccccc1 | n
O=C(OC[C@H]1O[C@H](O[C@]2(CO)O[C@H](CO)[C@@H](O)[C@@H]2O)[C@H](O)[C@@H](O)[C@@H]1O)c1ccccc1 | n
CCN1CCN(Cc2ccc(-c3cc4c(NC(C)c5ccccc5)ncnc4[nH]3)cc2)CC1 (stereo not drawn) | +
CCN(CC)CCNC(=O)CCc1nnc2n(Cc3ccc(Cl)cc3)c(=O)c3ccccc3n12 | +
CCN1CCN(Cc2ccc(Nc3ncc(F)c(-c4cc(F)c5nc(C)n(C(C)C)c5c4)n3)nc2)CC1 | +
CC(=O)c1ccc(O[C@@H]2O[C@H](CO)[C@@H](O)[C@H](O)[C@H]2O)cc1 | n
Cc1ccc(C)c(S(=O)(=O)N2[C@@H]3CC[C@H]2CC(NC(=O)c2ccc(F)cc2)C3)c1 (stereo partly drawn) | n
COCCN1CC(CO)C2(CCN(C3CCC3)CC2)C1 (stereo not drawn) | n
CCCCOC(=O)COc1ccc2c(-c3ccccc3)cc(=O)oc2c1 | n
Cc1cc(C)n(-c2ccc(C(=O)N[C@H]3C[C@H]4C(=O)NCC(=O)N4C3)cc2)n1 | n
COc1ccc(CNC(=O)CSc2nnc3n(CCC(C)C)c(=O)c4ccccc4n23)cc1 | n
O=C1COc2ccc(N3CCOCC3)nc2CN1Cc1ccc(F)cc1 | n
COc1cc(C(=O)OC[C@H]2O[C@@H](Oc3ccccc3/C=C/C(=O)O)[C@H](O)[C@@H](O)[C@@H]2O)cc(OC)c1OC | +
COc1cc(Cc2cnc(N)nc2N)cc(OC)c1OC | n
Cc1ccc(Cn2c(=O)c3ccccc3n3c(CCC(=O)N4CCN(c5ccccc5F)CC4)nnc23)cc1 | n
COc1ccc(O)c(CN2CCCC(Nc3ccc(F)cc3)C2)c1 (stereo not drawn) | n
C[C@@]12C(=O)N(c3ccc(C(=O)Nc4cccc5cccnc45)cc3)C(=O)[C@@H]1[C@@H]1C=C[C@H]2C1 | n
CCCn1c(=O)c2ccccc2n2c(SCC(=O)Nc3cccc(F)c3)nnc12 | n
Cc1cccc(Cn2nc(C3CCCNC3)n(-c3ccccc3)c2=O)c1 (stereo not drawn) | n
Cc1cc(Cl)ccc1NC1CN(C(=O)OC(C)(C)C)C1 | n
COc1ccc(CNC(=O)c2cc3n(n2)CC(C)(C(=O)NCCC(C)C)N(C)C3=O)cc1OC (stereo not drawn) | n
COc1ccc(CC2NCCc3c2[nH]c2ccc(C)cc32)cc1OC (stereo not drawn) | n
CC(C)OCCCNC(=O)C1(C)Cn2c(cc3ccccc32)C(=O)N1Cc1ccc2c(c1)OCO2 (stereo not drawn) | n
SMILES | Methyltransferases
Cc1ccc(C)c(N2CCN(C(=O)CCc3nnc4n(CCCOC(C)C)c(=O)c5ccccc5n34)CC2)c1 | n
Cn1c(=O)n(C)c2cc(S(=O)(=O)Nc3ccc(N4CCOCC4)c(Cl)c3)ccc21 | n
CCC(NS(=O)(=O)c1cc(-n2cccn2)ccc1OC)C1CC(O)C1 (stereo not drawn) | n
COc1ccc(O[C@@H]2O[C@H](CO)[C@@H](O)[C@H](O)[C@H]2O)cc1OC | n
CC(C)CCn1c(=O)c2ccc(C(=O)NC(C)C)cc2n2c(=O)[nH]nc12 | n
COc1cc(/C=C/C(=O)O[C@H]2[C@H](O)[C@@H](CO)O[C@@]2(CO)O[C@H]2O[C@H](CO)[C@@H](O)[C@H](O)[C@H]2O)cc(OC)c1O | n
Cc1cnc2c(C(=O)N3CCCn4nc(C(C)O)cc4C3)cnn2c1 (stereo not drawn) | n
CCN1CCN(CCNC(=O)c2cc3n(n2)CC(C)(C(=O)NCc2ccc(F)cc2)N(C)C3=O)CC1 (stereo not drawn) | n
COc1ccc(N2C(=O)c3cc4ccccc4n3CC2(C)C(=O)NCCC(C)C)c(OC)c1 (stereo not drawn) | n
CC(C)OCCCNC(=O)C1(C)Cn2c(cc3ccccc32)C(=O)N1Cc1ccccc1F (stereo not drawn) | n
COc1ccc(C(=O)Cn2nc3n(C)c(=O)c4ccc(C(=O)NC5CCCCC5)cc4n3c2=O)cc1 | n
NC(=O)c1cccc2cn(-c3ccc([C@@H]4CCCNC4)cc3)nc12 | +!
CCCNC(=O)N1CCCCC1c1n[nH]c(C)n1 (stereo not drawn) | n
CC(C)CCC1(O)C(=O)C(C)(C)C(O[C@@H]2O[C@H](CO)[C@@H](O)[C@H](O)[C@H]2O)C(C)(C)C1O (stereo partly drawn) | +
O=C(NCCc1c[nH]c2ccc(Cl)cc12)c1cc2n(n1)CCCN(Cc1ccc(F)cc1)C2=O | n
COc1cccc2c1NC(c1cccc3ccccc13)C1CC=CC21 (stereo not drawn) | n
CC[C@H]1CN(c2nc(N)c(C(N)=O)nc2Cl)CCN1C1CCN(Cc2ccc(Cl)cc2)CC1 | +
